# This is a sample that favours compounds with a hit; in the whole collection about 7.5% have one here.
# NPC1 promoter act – activators of NPC1 promoter. Huh7 NPC1 promoter luciferase reporter, 24 h. Potency, µM (highest dose often 9.22 µM), for the others: at the highest dose activation, actives largely listed as activators. hit rate 2.4% among 320,000; also: % of control where 0% means no effect; nearly all actives have a fitted effect of over 60% in size
#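 Quantitative HTS used a cell-based reporter: Huh7 cells stably bearing the NPC1 promoter upstream of luciferase were treated with compounds for 24 h, and promoter activation was read as luminescence.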
# ELG1 genotoxic – inducers of genotoxicity in HEK293T ELG1-luciferase cells. hit rate 1.3% among 330,000. Potency, µM (titrated, usually from 46 µM), inactives show at the highest dose activity change, positive = activation, actives largely listed as activators. HEK293T ELG1-luciferase reporter, luminescence, 16 h. AID 504466; also: % of control where 0% means no effect; nearly all actives have a fitted effect of over 60% in size
#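 Reporter readout depends on ELG1 protein level, which increases with genetic stress. After 16 hr compound exposure at 37 °C, luciferase activity was quantified using ONE-Glo.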
# KinaseGlo FLuc – counter-screen: inhibitors of Kinase-Glo firefly luciferase | Q27757 | Kinase-Glo luciferase, ATP luminescence, 8 min | Potency, µM (titrated, usually from 38.3 µM), for inactives: at the top dose activity change, negative = inhibition, actives largely listed as inhibitors | hit rate 0.28% among 200,000 | AID 1379; also: % is scaled to controls: 0 for no effect and ±100 for the full control effect; nearly all actives have a fitted effect of over 60% in size
#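 Substrate mix (final 50 mM imidazole pH 7.2, 50 mM KCl, 7 mM MgCl2, 10 uM ATP, 0.01% Tween 20, 0.05% BSA) plus pin-tool compound, then Kinase-Glo detection mix; 8 min ambient, luminescence read.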
# Rab9 prom act – Rab9 promoter activation. Huh7 Rab9 promoter-luciferase reporter, luminescence, 24 h. Potency, µM (series often up to 9.22 µM), without a hit: at the highest dose activation, negative = inhibition, usual class: activators. hit rate 2.8% among 320,000. AID 485297; also: % of control where 0% means no effect; nearly all actives have a fitted effect of over 60% in size
#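 Luminescence from Amplite-detected luciferase (10 minutes, ambient) reports Rab9 promoter activation. Before that, stable Rab9-luciferase Huh7 cells (1500/well, reduced-serum OP-MEM I plus 10% FBS) were exposed to compound for 24 hours at 37C.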
# SMN2 splice up – increases expression of the SMN2 splice variant | Potency, µM (titrated, usually from 46.1 µM), for the others: at the top dose activity change, positive = activation, most hits filed as activators | AID 1458 | HEK293 SMN2-luciferase splicing reporter, luminescence, 30-36 h | hit rate 2.8% among 210,000; also: % of control where 0% means no effect; nearly all actives have a fitted effect of over 55% in size
#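 HEK293 cells carry an SMN2 […]–luciferase reporter in which exon 7 inclusion puts luciferase in frame. Cells were plated 10-12 h before compound addition, then incubated 30-36 h at 37C. ONE-Glo luminescence was read; sodium butyrate at 4.5 mM final served as control.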
# FLuc modulator – inhibits or activates purified firefly luciferase, miR-21 counter-screen | P08659 | purified FLuc, Km substrates, luminescence inhibition | Potency, µM (titrated, usually from 57.5 µM), for the others: top-dose activity change, negative = inhibition, hits mostly inhibitors | hit rate 6.9% among 360,000;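 also: plate controls were vehicle for no effect and reference inhibitor for full effect; nearly all actives have a fitted effect of over 55% in size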
# Target sequence (P08659 whole entry, looked up): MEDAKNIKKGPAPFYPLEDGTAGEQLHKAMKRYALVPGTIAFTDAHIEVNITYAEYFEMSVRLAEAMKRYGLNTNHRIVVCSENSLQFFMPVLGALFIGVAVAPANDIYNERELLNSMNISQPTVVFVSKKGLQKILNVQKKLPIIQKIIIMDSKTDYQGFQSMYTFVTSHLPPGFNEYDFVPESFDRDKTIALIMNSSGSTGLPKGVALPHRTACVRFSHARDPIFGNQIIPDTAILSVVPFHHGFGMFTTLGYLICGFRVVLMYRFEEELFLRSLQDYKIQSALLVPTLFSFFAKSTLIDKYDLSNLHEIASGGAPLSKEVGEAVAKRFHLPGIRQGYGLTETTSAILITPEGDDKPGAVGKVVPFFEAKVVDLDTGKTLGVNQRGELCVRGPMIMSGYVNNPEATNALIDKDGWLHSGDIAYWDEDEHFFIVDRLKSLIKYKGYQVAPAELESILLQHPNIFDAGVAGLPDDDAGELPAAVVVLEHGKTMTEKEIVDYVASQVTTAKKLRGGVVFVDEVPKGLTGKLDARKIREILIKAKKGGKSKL
#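 Biochemical qHTS of compounds, final roughly 60 µM downward over six points, against 10 nM purified firefly luciferase using Km concentrations of substrates (10 uM D-luciferin, 10 uM ATP) in Tris acetate pH 7.5 buffer; luminescence output.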
# The depositor's hits bear a star; ? = inconclusive; / = no result given; ! = not active in a repeat; [ ] = another dose, or the depositor's remark. Calls follow the shape of the dose curve; as a rule, active = well fitted curve in the direction sought with a large enough effect; inconclusive = small, poorly fitted or top-dose-only effect, or another doubt; inactive = no such curve, though single readings can be large; an effect the other way counts as inactive or inconclusive. Potency is read from the fitted curve at half-maximal effect.
SMILES,NPC1 promoter act,ELG1 genotoxic,KinaseGlo FLuc,Rab9 prom act,SMN2 splice up,FLuc modulator
Cc1nc(NS(=O)(=O)c2ccccc2)sc1C(=O)NNS(=O)(=O)c1ccccc1,-4%,0%,/,1%,/,-10%
O=C(Nc1ccccc1C(F)(F)F)c1ccccn1,-1%,8%,-2%,-5%,-1%,?
CCOc1ccc(Oc2ccc(NS(=O)(=O)c3cc(C(=O)O)ccc3Cl)cc2)cc1,-4%,2%,/,-2%,/,1%
CC(=O)c1ccc(NC(=O)CSc2ccc(-c3sc(C)nc3C)nn2)cc1,12%,-19%,/,5%,/,13µM*
Cc1nc2ccc(NC(=O)c3cc([N+](=O)[O-])cc([N+](=O)[O-])c3Cl)cc2s1,-26%,?,0%,-36%,2%,12µM*
CCOCN(C(=O)Cn1cnc2cc(C)c(C)cc21)c1c(C)cccc1CC,/,/,/,/,-14%,0%
Cc1cccc(NS(=O)(=O)c2nnc(NC(=O)C3CCCCC3)s2)c1,-3%,-3%,/,3%,/,6.7µM*!
CCc1ccc(OCC(=O)N/N=C2\CC(=O)c3ccccc32)cc1,14%,-2%,-2%,13%,-4%,12µM*
COC(=O)c1ccc(Nc2nc(-c3ccc(C)cc3)nc3ccccc23)cc1,/,/,/,/,6%,?
Nc1ncnc2c1ncn2[C@@H]1O[C@H](COP(=O)(O)OP(=O)(O)OC[C@H]2OC(O)[C@H](O)[C@@H]2O)[C@@H](O)[C@H]1O (stereo partly specified),/,/,/,/,-7%,/
Cc1nnc(SCC(=O)Nc2cccc(S(=O)(=O)NC3=NCCCCC3)c2)n1Cc1ccccc1,-2%,0%,1%,-1%,-1%,-3%
CCN(CC)c1ccc(/C=N/N2C(=O)c3ccccc3C2=O)cc1,0%,0%,-5%,-2%,-15%,4.3µM*
CCn1nc2cc(C(=O)NCCc3cccs3)ccc2c1OC,2.5µM*,?,-17%,1.1µM*,?,6.7µM*
CCC(=O)c1ccc(OCC(=O)OCC(=O)N(CCC#N)c2ccc3c(c2)OCCO3)cc1,/,2%,/,/,/,/
O=C(N/N=C/c1ccsc1)c1cc2ccccc2o1,1%,9%,/,25%,/,?
COc1cc(/C=N\NC(=O)c2ccc(-c3ccccc3)cc2)cc(OC)c1O,4%,4%,/,21%,/,9.5µM*
CCCc1ccc(OCC(=O)Nc2sc3c(c2C(=O)OC)CCCCC3)cc1,/,/,/,/,-10%,-18%
Cc1ccc(NC(=O)Nc2cccc(F)c2)nc1,?,?,/,?,/,6.7µM*
COc1ccccc1CNc1ccc(-c2nc(C(C)C)no2)cc1[N+](=O)[O-],/,/,/,/,/,12µM*
CC[C@@H](C)[C@H]1O[C@]2(CC[C@H]1C)C[C@@H]1C[C@@H](CC=C(C)[C@@H](O[C@H]3C[C@H](OC)[C@@H](O[C@H]4C[C@H](OC)[C@@H](O)[C@H](C)O4)[C@H](C)O3)[C@@H](C)C=CC=C3CO[C@@H]4[C@H](O)C(C)=C[C@@H](C(=O)O1)[C@]34O)O2,-39%[46.1 µM],/,/,-43%[46.1 µM],/,/
Cc1ccccc1-n1c(C)nnc1SCc1nc2ccccc2s1,15%,?,-3%,28%,2%,4.8µM*
Cc1cccc(Nc2nnc(SC/C(O)=C(\C#N)c3nc4ccccc4[nH]3)s2)c1,-2%,1%,-9%,0%,10%,17µM*
OCc1cn(-c2ccccc2)nc1-c1ccco1,?,?,-10%,24%,-5%,17µM*
Cc1[nH]c2ccccc2c1C(=O)C(=O)Nc1ccc2c(c1)OCCO2,?,17%,/,?,/,15µM*
C/C(=N\Nc1cc(C)nc(NCc2ccccc2)n1)c1cccc([N+](=O)[O-])c1,1%,-2%,/,-5%,/,12µM*
SMILES,NPC1 promoter act,ELG1 genotoxic,KinaseGlo FLuc,Rab9 prom act,SMN2 splice up,FLuc modulator
NS(=O)(=O)c1ccc(N/N=C/C=C/c2ccccc2[N+](=O)[O-])cc1,?,?,/,?,/,17µM*
CCc1nnc(SC(C)C(=O)Nc2nccs2)n1C (stereo unspecified),0%,-3%,/,1%,/,3%
O=C(CSc1nc(-c2ccccc2)ns1)N1CCOCC1,2.5µM*,23µM*,-3%,2.8µM*,/,?
CN(C)c1ccc(NC(=S)NC23CC4CC(CC(C4)C2)C3)cc1,-2%,?,/,?,/,12µM*
O=C(/C=C/Nc1ccccc1)c1ccccc1,0.56µM*,?,7.1µM*,1µM*,11µM*,0.34µM*
Cc1onc(NC(=O)NC(=O)c2ccccc2F)c1Br,18%,?,/,18%,/,?

# Compound activity from PubChem BioAssay.
